Screening results (PubChem)
HCMV antiviral: blocks human cytomegalovirus replication | HFF cells, HCMV-luciferase reporter, 72 h; hits give low values | activity change, negative = inhibition, % at 57.5 µM | actives 4.5% (n = 410,000) | AID 1259415; in the data active = activity change below about -60%; inconclusive = no clear call, values can overlap the other calls; inactive = above about -39%; note: % is set by controls: 0 for no effect and ±100 for the full control effect
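Screen run at 2 compound doses on HFFs infected with reporter HCMV, MOI 1 PFU/cell. Luciferase activity from cell lysates at 72 h post infection gave inhibition relative to buffer-only and Salinomycin wells.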
HCV inhibitor: HCV inhibition; Huh7.5.1 HCVcc-Cre infection, luciferase reporter, 44 h; Potency, µM (highest dose often 41.8 µM), inactives show top-dose activity change, negative = inhibition, usual class: inhibitors; actives 3.4% (n = 340,000); note: potency is the fitted concentration of half-maximal effect; % is set by controls: 0 for no effect and ±100 for the full control effect
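Antiviral activity was scored by luciferase reporter output from cells infected with HCVcc-Cre (~0.5 moi) in presence of compound, 44 h infection period, cells seeded 1,000/well 4 h prior.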
Shiga toxin inh: Shiga toxin inhibition. Vero cells, Shiga toxin protein synthesis inhibition reporter. inhibition, % at 38.7 µM. actives 9.2% (n = 290,000); in the data active = inhibition mostly above about 28%, no sharp cut-off; inactive = mostly below about 43%; note: 0% is about no effect
Pf growth 48h: P. falciparum growth inhibition at 48 hours (one generation). P. falciparum luciferase growth in erythrocytes, 48 h. actives 5.9% (n = 310,000). Potency, µM (top dose mostly 28.7 µM), for inactives: at the top dose activity change, negative = inhibition, actives largely listed as inhibitors; note: potency is the fitted concentration of half-maximal effect; % is set by controls: 0 for no effect and ±100 for the full control effect
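Luminescence readout; reporter = integrated firefly luciferase in P. falciparum. RBC culture at 2% hematocrit, 0.1% parasitemia final, 37 C/5% CO2; decreased signal taken as growth inhibition.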
Pf growth 96h: P. falciparum growth inhibition at 96 hours | P. falciparum luciferase reporter growth, 96 h | actives 6.9% (n = 320,000) | Potency, µM (top dose mostly 28.7 µM), for inactives: at the highest dose activity change, negative = inhibition, most hits filed as inhibitors; note: potency is the fitted concentration of half-maximal effect; % is set by controls: 0 for no effect and ±100 for the full control effect
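Erythrocytes infected with luciferase-expressing P. falciparum were dispensed at 2% hematocrit and 0.05% parasitemia (final), then incubated with compounds 96 hours at 37 C in 5% CO2. Luminescence after detection reagent addition reported growth.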
CHX counter: counter-screen hit for Shiga toxin inhibitors, cycloheximide. cell reporter, cycloheximide protein synthesis inhibition counterscreen. max response, %. actives 12% (n = 300,000); in the data active = max response mostly above about 13%, no sharp cut-off; inactive = mostly below about 14%; note: read at 38.3 µM for the half of the compounds with a filed dose; 0% is about no effect
Starred values were filed as active, the others as inactive; ? = inconclusive; . = no result given; ! = a repeat was not active; [ ] = remark or other dose. This is a sample that favours compounds with a hit; in the whole collection about 21% have one here. Unless noted, calls come from the whole dose curve; as a rule, active = well fitted inhibition curve with a large enough effect; inconclusive = small, poorly fitted or top-dose-only effect, or another doubt; inactive = no such curve, though single readings can be large or run the other way.

SMILES	HCMV antiviral	HCV inhibitor	Shiga toxin inh	Pf growth 48h	Pf growth 96h	CHX counter
Cc1ccc(CNC(=O)C2CCN(S(=O)(=O)Cc3ccccc3)CC2)cc1	10	.	.	.	.	.
Cc1cc(C(=O)N/N=C\c2cc(C(C)(C)C)c(O)c(C(C)(C)C)c2)n[nH]1	-31	-29%	4	-17%	10%	-3
Clc1ncc(Cn2cccn2)s1	-18	6%	4	20%	34%	-2
COc1ccccc1NC(=O)COc1coc(CN2CCN(c3ccccc3)CC2)cc1=O	-34	-15%	.	13µM*	?	.
COc1ccc(-c2cc3c(=O)n(CC(=O)NCc4ccc(Cl)cc4)ncn3n2)cc1	46	14%	14	2%	2%	4
COc1ccc(/C=C/C(=O)c2ccoc2)cc1	51	16%	89*	18%	42%	42*
Cc1cc(C)n(-c2nc3cc(Cl)ccc3nc2Nc2ccc(C)c(F)c2)n1	1	.	.	.	.	.
COc1ccc([C@H]2OCC3C2CO[C@@H]3c2ccc(OC)c(OC)c2)cc1OC (stereo not given in full)	.	.	-15	.	.	-2
Cc1nn(Cc2ccc(Cl)c(Cl)c2)c(C)c1NC(=O)c1cc(CC(C)C)on1	-31	11µM*	2	?	0.33µM*	-4
O=C(CSc1nc2ccccc2o1)Nc1ccccc1	83	1%	30	175%	?	8.5*
COc1cc(/C=C/C(=O)c2ccc(Cl)s2)cc(OC)c1O	.	13µM*	5	.	?	9
CCOC(=O)c1c(C)[nH]c(C(=O)NCc2ccco2)c1C	.	.	53*	52%	72%	43*
COc1ccccc1CNC(=O)Cc1ccc(C)cc1	-12	-17%	38	20%	?	25*
CS(=O)(=O)N1N=C(c2ccccc2)CC1c1ccc2c(c1)OCO2 (stereo not given)	87	1%	99*	86%	6%	66*
Cc1cc(NC(=O)CCSc2ccccc2)no1	2	5%	36*	29%	33%	24*
CC(C)CC(OC(=O)c1ccco1)C(=O)NC1CCCCC1 (stereo not given)	13	3%	18	6%	364%	17*
Cc1[nH]cnc1C(=O)N/N=C/c1ccc([N+](=O)[O-])s1	-90*	?	55*	?	1.9µM*	24*
OCCCn1c(C2CCCN2c2nc(-c3ccc(Cl)cc3)cs2)nc2cc(C(F)(F)F)ccc21 (stereo not given)	-66*	?	.	.	.	.
Cc1cccc(NC(=O)c2oc3ccccc3c2NC(=O)c2cc(=O)c3cc(Cl)ccc3o2)c1	11	.	.	.	.	.
Cc1ccc(/C=N/NC(=O)CNC(=O)COc2ccccc2)cc1	-61*	2%	15	7%	-25%	-3
CCOc1ccccc1NC(=O)CCS(=O)(=O)c1ccc(Br)cc1	9	-12%	27	-2%	30%	6
CCN(CC)CCCNC(=O)Cn1nc(N2CCN(c3ccccc3OC)CC2)ccc1=O	-3	.	.	.	.	.
Cc1ccc(S(=O)(=O)c2c(C(=O)c3ccccc3)cnc3cc4c(cc23)OCCO4)cc1	-99*	-3%	19	?	?	14
O=C(c1ccco1)c1cn(CC(=O)N2CCCCCC2)c2ccccc12	-39	13%	13	?	-27%	-2
O=C(CSc1ccc(Cl)cc1)Nc1cccc(-c2nc3ccccc3[nH]2)c1	24	?	-1	3.7µM*	?	7
SMILES	HCMV antiviral	HCV inhibitor	Shiga toxin inh	Pf growth 48h	Pf growth 96h	CHX counter
O=C(COc1coc(CN2CCN(c3ccccc3)CC2)cc1=O)Nc1ccc(F)cc1	-83*	?	.	?	0%	.
COc1ccc(C)cc1N/C(N)=N/c1nc(C)cc(C)n1	?	?	-7	12µM*	?	15
C/C(=N\OCC(=O)OCC(=O)N(Cc1ccccc1)C(C)(C)C)c1ccc2c(c1)OCO2	-18	34%	.	30%	39%	.
CCOC(=O)c1nnn(CC(=O)N2N=C(c3cc(C)ccc3C)CC2c2ccc(OC)cc2)c1C(=O)OCC (stereo not given)	27	-1%	-9	15µM*	9.3µM*	-6
Cc1cccc(-n2c(SCC(=O)c3c(N)n(C4CC4)c(=O)[nH]c3=O)nnc2N2CCOCC2)c1	21	13%	.	?	5.2µM*	.
Cc1ccc(CNC(=O)CN(C)S(=O)(=O)c2ccc(F)cc2)cc1	5	-11%	.	.	.	.
COc1cc(OC)c(C(=O)O/N=C(\N)c2ccccc2)cc1OC	22	?	48*	?	11%	29*
CCOC(=O)c1ccccc1NS(=O)(=O)c1c(-c2ccc(C)cc2)csc1C(=O)OC	-65*	.	.	.	.	.
COc1ccc(/C=C/c2noc(-c3ccccc3O)n2)cc1	-22	-4%	83*	-24%	?	56*
CCOC(=O)CN1CC23C=CC(O2)C(C(=O)NCc2ccc(C)cc2)C3C1=O (stereo not given)	-19	12%	20	.	10µM*	-1
CC(=O)Nc1ccc(NC(=O)c2nc(S(=O)(=O)Cc3ccc(F)cc3)ncc2Cl)cc1	-100*	.	.	.	.	.
CCOc1ccccc1NC(=O)c1cc(SC)ccc1Cl	-27	22µM*	-9	-10%	14%	-2
C=CCN(C(=O)C1CSC2(C)CCC(=O)N12)c1nc(-c2ccccc2)cs1 (stereo not given)	-7	?	.	12µM*	?	.
COCCN1C(=O)CSCC1(C)C(=O)Nc1ccc2c(c1)OCCO2 (stereo not given)	11	.	.	.	.	.
O=C(Nc1cccc(-c2cn3cccnc3n2)c1)c1ccco1	14	-19%	29	-15%	?	24*
CC1NC(=O)c2cccnc2-n2c1nc1cc(F)c(F)cc1c2=O (stereo not given)	3	.	.	.	.	.
Cc1ccc(OCCSc2nnc(-c3cccs3)o2)cc1	6	.	.	.	.	.
COC(=O)c1ccc(Cn2c(SCC(=O)Nc3ccc(F)cc3)nc3ccccc32)cc1	-3	.	.	.	.	.
